# Results with a measured potency or affinity are listed apart. Results filed as inconclusive are left out. The source made the active and inactive calls.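 The calls were made as follows: active = signal-lowering compounds whose fitted half-maximal concentration is at or below twice the top tested dose in every run; inconclusive = runs disagree, flat 30 to 70% inhibition, or poor curve fit; inactive = the rest.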
# Experiment: inhibitors of CMV-promoter luciferase reporter, dose response, counter-screen for Pax8 inhibitor project, cell-based, HEK293, luminescence, dry powder (AID 743020);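 also: HEK293 cells stably expressing the CMV luciferase reporter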
# Details: SteadyGlo luminescence, 24 h; series mostly up to 35 µM
row,Compound,outcome
1,C[C@H](CO)N1C[C@H](C)[C@@H](CN(C)S(=O)(=O)c2ccc(Cl)cc2)OCCCC[C@H](C)Oc2ccc(NS(=O)(=O)c3ccc(F)cc3)cc2C1=O,inactive
2,CS(=O)(=O)Nc1ccc2c(c1)[C@@H]1C[C@@H](CC(=O)NCc3ccc(-c4ccccc4)cc3)O[C@@H](CO)[C@@H]1O2,inactive
3,COc1ccccc1NC(=O)N1CCCCN2[C@H](C1)[C@@H](c1ccc(-c3cccc(C#N)c3)cc1)[C@@H]2CO,inactive
4,COc1ccc(NC(=O)Nc2ccc3c(c2)C(=O)N([C@@H](C)CO)C[C@@H](C)[C@@H](CN(C)Cc2ccc(C(F)(F)F)cc2)O3)cc1,inactive
5,C=C(C)c1cccc(C(C)(C)NC(=O)N2CCN(c3ccccc3OC)CC2)c1,inactive
6,Cc1ccc(S(=O)(=O)Nc2ccc3c(c2)C(=O)N([C@H](C)CO)C[C@H](C)[C@@H](CN(C)S(=O)(=O)c2ccc(F)cc2)OCCCC[C@H](C)O3)cc1,inactive
7,COc1cccc(-c2ccc3c(c2)[C@@H]2[C@@H](CCN2S(=O)(=O)c2ccccc2C)[C@H](CO)N3C)c1,inactive
8,C[C@H]1CCCCO[C@H](CN(C)Cc2ccc(C(F)(F)F)cc2)[C@@H](C)CN([C@@H](C)CO)C(=O)c2cc(NC(=O)Nc3ccc(F)cc3)ccc2O1,inactive
9,C[C@H]1CN([C@@H](C)CO)S(=O)(=O)c2ccc(C#Cc3ccccc3F)cc2O[C@H]1CN(C)C(=O)c1ccc2c(c1)OCO2,inactive
10,C[C@@H]1CCCCO[C@@H](CN(C)Cc2ccncc2)[C@H](C)CN([C@@H](C)CO)C(=O)c2cc(NC(=O)Nc3ccc(C(F)(F)F)cc3)ccc2O1,inactive
11,C[C@@H]1CCCCO[C@H](CN(C)C(=O)c2ccccc2)[C@H](C)CN([C@@H](C)CO)C(=O)c2cc(NC(=O)Nc3ccc(C(F)(F)F)cc3)ccc2O1,inactive
12,C[C@H]1CN([C@@H](C)CO)S(=O)(=O)c2ccc(C#Cc3ccncc3)cc2O[C@@H]1CN(C)C(=O)Nc1ccc2c(c1)OCO2,inactive
13,Oc1ccc(C[C@H]2CNC(=S)N2CC2CCCN2C[C@H](Cc2ccc(O)cc2)N2C[C@H](Cc3ccccc3)N(CC3CCCCCC3)C2=S)cc1 (stereo not given in full),inactive
14,C[C@@H]1CCCCO[C@H](CN(C)Cc2ccncc2)[C@H](C)CN([C@H](C)CO)C(=O)c2cc(NC(=O)Nc3ccc(C(F)(F)F)cc3)ccc2O1,inactive
15,O=S(=O)(c1ccccc1F)N1CC[C@@H]2[C@H](CO)Nc3ccc(C4=CCCCC4)cc3[C@@H]21,inactive
